The campaign covered roughly 370,000 compounds. About 3,100 (0.84%) were called active. Shown is part of a subset that was picked to be rich in actives. Unmarked numbers belong to inactive results.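 How the source made its calls: active means inhibition above the mean of compounds lying between control limits plus 3 SD, set per campaign (cut at about 8.5% in these data); inactive means the rest.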
target: Disintegrin and metalloproteinase domain-containing protein 17 (Homo sapiens) (UniProt P78536); test: ADAM17 inhibitors, primary screen, biochemical, QFRET (AID 720648); details: recombinant ADAM17, EDANS/DABCYL FRET peptide cleavage; at 6.95 µM; stronger effect = higher value;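 further: 0% = DMSO-only wells as the low control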
Sequence (P78536 215-824 limits assumed): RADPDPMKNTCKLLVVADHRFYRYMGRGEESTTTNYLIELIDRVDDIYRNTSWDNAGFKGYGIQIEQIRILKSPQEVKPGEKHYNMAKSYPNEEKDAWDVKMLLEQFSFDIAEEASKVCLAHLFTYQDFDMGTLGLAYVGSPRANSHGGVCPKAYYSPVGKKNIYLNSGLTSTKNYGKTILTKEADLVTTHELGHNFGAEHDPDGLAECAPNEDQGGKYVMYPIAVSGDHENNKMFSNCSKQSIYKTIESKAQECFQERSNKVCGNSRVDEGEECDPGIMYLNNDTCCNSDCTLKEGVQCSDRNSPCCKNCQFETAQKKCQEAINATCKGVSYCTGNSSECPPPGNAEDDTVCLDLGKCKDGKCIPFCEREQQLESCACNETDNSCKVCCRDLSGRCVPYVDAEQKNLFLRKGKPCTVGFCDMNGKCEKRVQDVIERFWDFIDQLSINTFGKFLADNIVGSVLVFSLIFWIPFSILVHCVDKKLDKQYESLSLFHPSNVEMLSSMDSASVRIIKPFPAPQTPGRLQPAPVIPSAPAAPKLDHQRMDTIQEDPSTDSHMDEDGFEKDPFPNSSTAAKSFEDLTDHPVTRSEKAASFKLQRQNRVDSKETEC

SMILES | inhibition
Cc1ccc([C@H]2C[C@H](O)[C@@H](n3cc(COC(=O)c4ccccc4)nn3)CN2C(=O)C2CCCCC2)cc1 | -1.37%
O=C(N1CCOCC1)N1CC[C@H]2[C@H](CCCN2Cc2ccc(F)cc2)C1 | -3.39%
O=C(COC(=O)c1ccccn1)Nc1cccc2ccccc12 | -0.52%
COc1ccc(-c2cc(-c3nnc(SCc4ccc([N+](=O)[O-])cc4)n3N)[nH]n2)cc1 | -2.61%
COc1ccc(N2C(=O)C(CC(=O)Nc3ccccc3)N(Cc3ccc(OC)c(OC)c3)C2=O)cc1 (stereo not given) | -0.55%
CCN(CC)C(=O)CC[C@@H]1CC[C@]2(CCCN(S(=O)(=O)C3CCCCC3)C2)O1 | -0.83%
COc1ccc(C2(c3ccc(OC)cc3)NC(=O)N(CC(=O)Nc3cc(C)on3)C2=O)cc1 | 2.54%
C=C(C)C#CC(Cc1ccccc1)N(CC1CC1)/C(N)=N/C(=O)OCc1ccccc1 (stereo not given) | -26.4%
CCCNC(=O)C1CC(=O)N(c2ccc(OCc3ccccc3)cc2)C1 (stereo not given) | -1.62%
C[C@@]12C(=O)N(c3cccc(Br)c3)C(=O)N1[C@H](c1ccc(Cl)cc1)[C@@H]1C(=O)N(C3CCCCC3)C(=O)[C@@H]12 | 13.3% (active)
COC(=O)[C@]12C[C@H](CC(=O)NCc3ccccc3)C(=O)N(CCC3=CCCCC3)C1=C[C@H](C(C)C)O[C@@H]2C1CC1 | 6.48%
O=C(Nn1c(SCc2ccc([N+](=O)[O-])cc2)nc2ccccc2c1=O)c1ccc(F)cc1 | 8.99% (active)
COc1ccc(OC)c(-c2c(=O)n(OCc3ccccc3Br)c3ccccc3[n+]2[O-])c1 | 0.86%
N/C(Cc1ccc([N+](=O)[O-])cc1)=N\OC(=O)COc1ccc2ccccc2c1 | 10.8% (active)
Cc1ccc(S(=O)(=O)N2CCN(C(=O)COC(=O)c3c(C)cc(C)cc3C)CC2)c(C)c1 | 19.5% (active)
CCN(Cc1ccccc1)S(=O)(=O)c1cc(C(=O)O)ccc1OC | 0.35%
CCOC(=O)[C@]12CCCCC/C=C\1N(Cc1ccc(OC)cc1)C(=O)[C@H]2CC(=O)NCCCN1CCCC1=O | 5.47%
Cc1cccc(N2C(=O)N3[C@H](c4ccc(F)cc4)[C@@H]4C(=O)N(C5CCCCC5)C(=O)[C@@H]4[C@]3(Cc3ccccc3)C2=O)c1 | 1.18%
COc1ccc(C#CCNCc2ccc(OC)cc2OC)cc1 | -5.67%
C[C@@H](NC(=O)c1ccccc1OCC(=O)Nc1ccc(I)cc1)C(=O)N(C)Cc1ccccc1 | 2.09%
COc1ccc(OCC(=O)OCC(=O)Nc2ccc(S(=O)(=O)N3CCCCC3)cc2)cc1 | -0.04%
CCC(Oc1ccccc1C)C(=O)Nc1ccc(S(=O)(=O)Nc2cc(C)on2)cc1 (stereo not given) | -4.21%
O=c1c(-c2ccc(Cl)cc2)[n+]([O-])c2ccccc2n1OCc1nc2ccccc2[nH]1 | -12.2%
Cc1cccc(OCCC(=O)OCc2csc(CC(=O)Nc3ccccc3C)n2)c1 | -0.41%
Cn1c(=O)c2sccc2n(Cc2ccc(Br)cc2)c1=O | 0.1%

SMILES | inhibition
COc1ccc(C(=O)Nc2ccc3nc(N4CCCCC4)cc(C)c3c2)cc1OC | -7.57%
CC(=O)NC(Cc1ccccc1)C(=O)NC1CCN(c2ncccc2[N+](=O)[O-])CC1 (stereo not given) | -2.81%
Cc1ccc(C)c(OCCC(=O)Nc2cccc(S(=O)(=O)N3CCCC3)c2)c1 | 1.33%
O=C(CSCc1ccc(Br)cc1)Nc1ccc(S(=O)(=O)N2CCCCCC2)cc1 | 12.9% (active)
O=C(CN1CCN(c2nc(-c3ccccc3)cs2)CC1)NCc1ccc2c(c1)OCO2 | 11.7% (active)
O=C(CSc1nc(Nc2ccccc2)nc(N2CCOCC2)n1)Nc1cc(Cl)ccc1O | 10.2% (active)
COc1cccc(C2CC(c3cccs3)=NN2C(=O)CSC2=NCCS2)c1OC (stereo not given) | -4.82%
O=C(NC1CCCC1)C1CSCCS(=O)(=O)N1Cc1ccccc1 (stereo not given) | -0.05%
O=Nc1c(O)cc(O)c2ccccc12 | 10.5% (active)
COc1cccc(CNc2nc(NCc3cccs3)nc3ccsc23)c1 | 0.1%
COC(=O)c1cccc(Cn2ccc3ccc(-c4ccc5ccn(C(=O)c6ccccc6C)c5c4)cc32)c1 | -5.84%
O=C(CSc1nnc(Nc2ccccc2)s1)Nc1cccnc1Cl | 8.69% (active)
CC[C@@H](CCC(=O)N(c1ccccc1)c1ccccc1)C1CC1 | -3.63%
COc1ccc(C(CCN(Cc2ccc(OC)c(OC)c2)C(=O)CCl)c2ccccc2)cc1 (stereo not given) | 12.5% (active)
O=C(NCc1cccs1)C1CCN(S(=O)(=O)c2ccccc2[N+](=O)[O-])CC1 | 1.09%
CCOc1ccc(CCNC(=O)COC(=O)C2CCN(c3ccc(C(F)(F)F)cn3)CC2)cc1OCC | -1.24%
COc1ccc(Cl)cc1NC(=O)c1cccc(N2C(=O)C3CC=CCC3C2=O)c1 (stereo not given) | -4.89%
CC1Cc2ccccc2N1C(=O)CSc1nc2ccccc2o1 (stereo not given) | 2.14%
CCOc1cc(C(=S)N2CCOCC2)ccc1OS(=O)(=O)c1ccc(Br)cc1 | -3.87%
CC(C)(C)c1ccc(S(=O)(=O)NCC2CCN(C(=O)C(=O)c3cc4ccccc4o3)CC2)cc1 | 9.75% (active)
Cc1nc2ccc(C(=O)N3CCN(C(=O)C(C)(C)C)CC3)cc2n1C1CCCC1 | 3.54%
CN(C(=O)c1cccc(NC(=O)Cc2ccc([N+](=O)[O-])cc2)c1)C1CCC1 | 3.46%
Cc1ccc(C2=CCN(C)C(=O)N2c2ccc(Cl)cc2)cc1 | 0.02%
CCCCCCCCNS(=O)(=O)/C=C/c1cc(C)ccc1CNC(=O)OC(C)(C)C | -2.49%
O=C(COC(=O)c1ccc2c(c1)OCCO2)NCc1ccccc1Cl | -2.66%

SMILES | inhibition
Cc1cc(C(=O)NN=C/C=C/c2ccco2)n[nH]1 | -5.03%
COc1cc(NC(=O)CCS(=O)(=O)c2ccc3c(c2)oc(=O)n3C)cc(OC)c1 | 8.71% (active)
COP(=O)(O)CNC(=O)OCc1ccccc1 | 1.95%
Cc1ccc(OCCOCCOc2ccc(Br)cc2/C=N\NC(=O)c2ccncc2)cc1 | 10% (active)
COc1ccccc1C(=O)NC(=S)NC12CC3CC(CC(C3)C1)C2 | -0.66%
Cc1ccc(-c2nnc(SCC(=O)Nc3ccc(Oc4ccccc4)cc3)n2Cc2ccco2)cc1 | 9.36% (active)
Clc1ccc(-n2c(COc3ccccc3)nnc2SCc2nc3ccccc3[nH]2)cc1 | 1.5%
CCN1C(=O)[C@H]2[C@@H](c3ccc(-c4ccc(OC)cc4)cc3)N[C@@](Cc3ccccc3)(C(=O)OC)[C@H]2C1=O | -1.71%
COc1ccc(CCC(=O)OCC(=O)Nc2ccc(C)c(S(=O)(=O)N(C)C)c2)cc1 | 0.46%
COc1ccc(CC(N)c2csc(NC(=O)Nc3ccc(C(C)C)cc3)n2)cc1 (stereo not given) | 2.77%
S=C(NCc1ccc(Cl)cc1)NC12CC3CC(CC(C3)C1)C2 | 14.9% (active)
COC(=O)[C@]12C[C@H](CC(=O)N3CCOCC3)C(=O)N(Cc3ccc(Cl)cc3Cl)C1=C[C@H](COCc1ccccc1)O[C@@H]2C | 0.56%
CNC(=O)C[C@H]1C(=O)N(c2ccc(OC)cc2)C[C@@H]1Cc1ccccc1 | -1.23%
COC(=O)C1CN(Cc2cn(Cc3ccc(F)cc3)nn2)CCS(=O)(=O)N1Cc1ccc(Cl)cc1 (stereo not given) | 1.41%
CCOC(=O)C1CCN(C(=O)C(C)(C)NC(=O)Nc2ccccc2Cl)CC1 | -3.66%
CC(=O)Nc1ccc(OC[C@@H](O)CN2CCC(C(O)(c3ccccc3)c3ccccc3)CC2)cc1 | 2.29%
O=C(CSc1nc2ccccc2n1Cc1ccccc1Cl)N/N=C\c1c[nH]c2ccccc12 | 4.92%
CCCCNC(=O)C[C@H]1C[C@@]2(C(=O)OC)C(=C[C@H](COCc3ccccc3)O[C@@H]2C)N(Cc2ccc(Cl)cc2Cl)C1=O | 1.2%
Cc1ccc(-n2c(COc3ccccc3)nnc2SCC(=O)Nc2ccc3c(c2)OCCO3)cc1 | 10.3% (active)
O=C(Nc1ccc(Br)cc1)OCCN1C(=O)CCC12CCC(c1ccccc1)CC2 (stereo not given) | -0.94%
COC(=O)c1cccc(Cn2ccc3ccc(-c4ccc5ccn(C(=O)C6CCCCC6)c5c4)cc32)c1 | -4.69%
O=C(CSc1nnc(-c2ccccc2)n1Cc1ccco1)Nc1ccccc1-c1ccccc1 | 3.73%
Nn1c(SCC(=O)Nc2cccc3ccccc23)nnc1-c1cc(-c2ccc(F)cc2)n[nH]1 | -1.2%
CCCCCCN1C[C@@H](O)[C@H](n2cc(COC(=O)c3ccccc3)nn2)C[C@@H]1c1ccc(Cl)cc1 | -1.65%
COC(C(=O)NCc1ccccc1C)c1ccccc1 (stereo not given) | -5.21%
